Calls of active or inactive are those of the source.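 How the source made its calls: active means compounds whose rat M5 calcium response changes with dose, giving a fitted curve judged by the depositor; inactive means the rest, with no dose-dependent response.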

The target of the experiment is Muscarinic acetylcholine receptor M5 (Rattus norvegicus) (UniProt P08911). The experiment can be described thus: off-target potentiation of rat M5 ACh response – CHO-K1 cells, calcium fluorescence, ACh EC20, selectivity assay for M4 PAM optimization project, SAR follow-up (AID 623946). As to conditions: CHO-K1 rM5, calcium fluorescence; series mostly up to 30 µM.
Sequence of Muscarinic acetylcholine receptor M5 (Rattus norvegicus) (P08911 whole entry, looked up): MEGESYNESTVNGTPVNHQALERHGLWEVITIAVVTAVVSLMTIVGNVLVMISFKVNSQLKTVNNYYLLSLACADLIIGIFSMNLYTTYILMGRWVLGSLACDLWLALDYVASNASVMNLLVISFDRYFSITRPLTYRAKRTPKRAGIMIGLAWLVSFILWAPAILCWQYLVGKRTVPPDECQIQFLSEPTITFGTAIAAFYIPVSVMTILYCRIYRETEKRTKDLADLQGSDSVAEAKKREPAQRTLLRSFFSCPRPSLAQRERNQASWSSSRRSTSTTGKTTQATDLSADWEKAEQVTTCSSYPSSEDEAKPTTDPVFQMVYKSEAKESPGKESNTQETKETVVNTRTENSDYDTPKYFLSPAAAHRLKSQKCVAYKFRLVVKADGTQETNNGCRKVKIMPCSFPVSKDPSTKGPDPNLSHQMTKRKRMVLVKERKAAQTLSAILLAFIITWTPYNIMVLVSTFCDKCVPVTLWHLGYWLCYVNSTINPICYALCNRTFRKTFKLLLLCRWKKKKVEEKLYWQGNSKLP
Turning to `Cc1nc2sc(C(=O)NCc3ccncc3)c(N)c2c(C)c1Cl`, the outcome was inactive.

For the molecule `Cc1nc2sc(C(=O)NCc3cccnc3)c(N)c2c(C)c1Cl`, the result was inactive.

For the molecule `COc1ccc(C)c2sc(NC(=O)c3ccncc3)nc12`, the outcome was inactive.

Take `Cc1nc2sc(C(=O)NCc3ccncn3)c(N)c2c(C)c1Cl`: the result was inactive.

For `Cc1nc2sc(C(=O)NCc3ccc4c(c3)OCO4)c(N)c2c(C)c1Cl`, the outcome was inactive.

For `Cc1nc2sc(C(=O)NCc3ccccc3)c(N)c2c(C)c1Cl`, the outcome was inactive.

For the molecule `Cc1nc2sc(C(=O)NCc3nccs3)c(N)c2c(C)c1Cl`, the result was inactive.

For the molecule `Cc1nc2sc(C(=O)NCc3cccc(F)c3F)c(N)c2c(C)c1Cl`, the result was inactive.

Consider `Cc1nc2sc(C(=O)NC3CC3)c(N)c2c(C)c1Cl`, for which the result was inactive.

As to `Cc1nc2sc(C(=O)NCCc3ccncc3)c(N)c2c(C)c1Cl`, the result was inactive.

Source of the values: PubChem BioAssay AID623946 (Vanderbilt Specialized Chemistry Center, 2012).
